# From PubChem BioAssay AID485344 (National Center for Advancing Translational Sciences (NCATS), 2010)
# Values joined by “and” are separate entries in the source; they are usually repeats but may differ in a detail not shown here. Identical values can stand only once. Among all 340,000 compounds or so, about 6,900 (2%) were called active. The sample holds actives, similar compounds and a random draw of the others, so the mix is not that of the screen. Cut-off read from the data, not from the text of the source: active = inhibition above about 30%; inactive = below that, where a call was filed. More than one record can exist for a structure, and the calls need not agree.
# Target: D(2) dopamine receptor (Homo sapiens) (UniProt P14416)
# Sequence (P14416 whole entry, looked up): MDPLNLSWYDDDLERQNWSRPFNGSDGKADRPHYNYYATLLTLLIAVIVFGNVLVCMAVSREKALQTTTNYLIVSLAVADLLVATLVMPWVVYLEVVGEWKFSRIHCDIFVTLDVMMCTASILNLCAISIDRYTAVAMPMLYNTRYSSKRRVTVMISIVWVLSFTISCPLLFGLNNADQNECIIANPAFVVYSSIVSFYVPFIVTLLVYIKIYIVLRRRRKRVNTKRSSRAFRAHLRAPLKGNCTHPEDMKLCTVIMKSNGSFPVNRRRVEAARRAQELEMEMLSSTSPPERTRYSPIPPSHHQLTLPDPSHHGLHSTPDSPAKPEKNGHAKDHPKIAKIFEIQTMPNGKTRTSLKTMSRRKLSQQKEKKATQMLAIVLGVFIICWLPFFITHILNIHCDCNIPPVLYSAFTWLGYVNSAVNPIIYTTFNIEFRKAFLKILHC
# Assay: HTS Assay for Allosteric Antagonists of the Human D2 Dopamine Receptor: Primary Screen for Antagonists; note: 0% is about no effect
# Settings: HEK293 TREx D2 cells, calcium flux, dopamine EC80; at 10 µM; stronger effect = higher value
# In short: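 Measurement of antagonist activity uses fluorescent calcium dye in inducible HEK293 T-REx D2 cells: 10 s baseline, compound addition with 180 s read, EC80 dopamine addition with a further 180 s read.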
row,Compound,inhibition
1,Nc1nnc(SCn2nnc3ccccc3c2=O)s1,-2.28% (inactive)
2,COCC(=O)Nc1c(C(=O)N2CCCC2)oc2ccccc12,-20% (inactive)
3,COC(=O)C1=CO[C@@H](O[C@@H]2O[C@H](CO)[C@@H](O)[C@H](O)[C@H]2O)C2C1C[C@H](O)[C@@H]2C (some centres undefined),-6.47% (inactive)
4,Cc1ccc(S(=O)(=O)NCCN2CCOCC2)cc1C,-3.48% (inactive)
5,Nc1nc(SCc2ccc([N+](=O)[O-])cc2)c2ncn(C3OC(CO)C(O)C3O)c2n1 (centres undefined),36.3% (active)
6,CCN(C(=O)COC(=O)/C=C/c1nc2ccccc2s1)C1CCS(=O)(=O)C1 (centres undefined),31.7% (active)
7,O=C(NCCc1ccc(F)cc1)c1ccc2nccnc2c1,-19% (inactive)
8,CCCc1nnc(NC(=O)CN2C(=O)c3ccccc3S2(=O)=O)s1,2.63% (inactive)
9,O=C(Cc1ccc(S(=O)(=O)N2CCOCC2)s1)N1CCN(c2ccc(C(F)(F)F)cc2[N+](=O)[O-])CC1,-7.45% (inactive)
10,O=C(c1cc2sccc2n1Cc1ccc(F)cc1)N1CCc2ccccc21,-20.3% (inactive)
11,N#CCC(=O)Nc1ccc(C(=O)OCC(=O)Nc2sc3c(c2C#N)CCCC3)cc1,-5.79% (inactive)
12,CCOc1ccc(CCNC(=O)CN2C(=O)NC3(CCc4ccccc43)C2=O)cc1OCC (centres undefined),1.52% (inactive)
13,CCO[C@@H]1OC(C(=O)N2CCOCC2)=C[C@H](C)[C@H]1CCCO,-3.13% (inactive)
14,CC(=O)c1sc(N)nc1C,9.17% (inactive)
15,CC(C)OCCCNc1ncnc2c1[nH]c1ccc(F)cc12,-11.8% (inactive)
16,COc1cc(/C=C/C(=O)N2CCc3ccccc3C2)cc(OC)c1OC,-15.7% (inactive)
17,Cc1ccnc(NS(=O)(=O)c2ccc(NC(=O)c3ccc(S(=O)(=O)N4CCOCC4)cc3)cc2)n1,-5.53% (inactive)
18,N/C(=N\OC(=O)N1c2ccccc2Sc2ccccc21)c1ccc(Br)cc1,-13.7% (inactive)
19,CCN(CC(=O)NCc1ccc(Cl)cc1)C(=O)c1c(C)noc1C,30.3% (active)
20,Cc1cc(C)c(S(=O)(=O)N2CCC(C(=O)OCc3c(C)noc3C)CC2)c(C)c1,7.04% (inactive)
21,O=C(NC(=O)c1ccccc1)Nc1ccccc1O,40% (active)
22,CC(=O)Nc1ccc(NC(=O)C(NS(=O)(=O)c2ccc3c(c2)OCCO3)C(C)C)cc1 (centres undefined),-6.92% (inactive)
23,CC(=O)c1sc(NC(=O)CCN2C(=O)C3CC=CCC3C2=O)nc1-c1ccccc1 (centres undefined),-8.46% (inactive)

row,Compound,inhibition
1,O=C(Nc1ccc(N2CCOCC2)c(Cl)c1)c1ccc(S(=O)(=O)N2CCOCC2)cc1,34.4% (active)
2,CCc1nnc(NC(=O)CSc2nnc(-c3ccncc3)n2Cc2ccccc2)s1,30.7% (active)
3,COc1ccc(/C=C/CN2CCCC(C(=O)c3cc(F)ccc3F)C2)cc1 (centres undefined),34.2% (active)
4,O=C(CCS(=O)(=O)c1cccc2nsnc12)N1CCN(c2ccccc2F)CC1,-8.03% (inactive)
5,Cc1cc(C(=O)COc2ccccc2Cl)c(C)n1C1CC1,-29.6% (inactive)
6,CCC(=O)c1cc(F)ccc1OCC(=O)Nc1ccc2c(c1)OCCO2,-15.9% (inactive)
7,CS(=O)(=O)c1ccc2nc(NC(=O)CN3CCCCCC3)sc2c1,-16.3% (inactive)
8,COc1cccc2c(=O)n(CC(=O)N3CCCCCC3)ccc12,5.43% (inactive)
9,COc1ccc(CC(=O)OC(C)C(=O)Nc2ccc(S(N)(=O)=O)cc2)cc1 (centres undefined),-2.4% (inactive)
10,CC(C)c1ccc2c(c1)c(SC(C)(C)C)c(CC(C)(C)C(=O)O)n2Cc1ccc(Cl)cc1,6.19% (inactive) and 47.1% (active)
11,CC(=O)NCC(O)c1ccc([N+](=O)[O-])cc1 (centres undefined),12.7% (inactive)
12,CCOc1ccc(Br)cc1S(=O)(=O)N1CCC(C(=O)O)CC1,39.3% (active)
13,CCN(C(=O)COC(=O)Cc1c(F)cccc1Cl)c1c(N)n(Cc2ccccc2)c(=O)[nH]c1=O,4.82% (inactive)
14,CS(=O)(=O)N(CC(=O)N1CCCCCC1)c1cccc(Cl)c1Cl,-0.797% (inactive)
15,COc1ccc(C(=O)OCC(=O)NCCCc2ccccc2)cc1OC,7.85% (inactive)
16,Nn1c(SCC(=O)Nc2nccs2)nnc1-c1ccco1,3.93% (inactive)
17,O=C(Cc1cc(=O)[nH][nH]1)N/N=C/c1ccccc1[N+](=O)[O-],11.1% (inactive)
18,O=C(CCCN1CCc2[nH]c3ccc(F)cc3c2C1)c1ccc(F)cc1,92.7% (active)
19,COc1cc(C(=O)NC2CCN(Cc3ccccc3)CC2)cc(Cl)c1OC(C)C,47.6% (active)
20,Nc1cc(N)nc(SCC(=O)Nc2cccc(S(=O)(=O)N3CCCCC3)c2)n1,3.49% (inactive)
21,O=C(OCC(=O)N1CCCCCC1)c1cnc(Cl)c(Cl)c1,-0.916% (inactive)
22,CCOC(=O)c1sc2nc(SC)nc(-c3ccccc3)c2c1N,30.8% (active)
23,CC(=O)C1=C(C)NC2=C(C(=O)CC(C)(C)C2)C1C (centres undefined),34% (active)

row,Compound,inhibition
1,O=C(Nc1ncc([N+](=O)[O-])s1)C1COc2ccccc2O1 (centres undefined),5.74% (inactive)
2,Cc1ccc(N2C(=O)C3C4C=CC(CC4)C3C2=O)cc1Cl (centres undefined),-11.1% (inactive)
3,CC(C)CCN1CCN=C1N(C)C,8.98% (inactive)
4,Cc1cccc(Nc2nnc(SCC(=O)c3c(N)n(C4CC4)c(=O)[nH]c3=O)s2)c1C,-24.6% (inactive)
5,COc1ccc([C@H]2CC(=O)C=C(/C=C/c3ccccc3)C2)cc1,11.1% (inactive)
6,CN(CC(=O)Nc1ccc(Cl)c(C(F)(F)F)c1)C(=O)CCC(=O)c1ccccc1,5.01% (inactive)
7,Cc1ccc(S(=O)(=O)NCCC(=O)NC2CCN(Cc3ccccc3)CC2)cc1,27.4% (inactive)
8,COc1cc(C(=O)Nc2ncccc2C)ccc1OCC(=O)N1CCOCC1,-21.1% (inactive)
9,CCc1cccc(C)c1NC(=O)COC(=O)CC1CCCC1,-13.9% (inactive)
10,Cc1c(C(=O)Nc2ccccn2)oc2ccc(Br)cc12,-19.8% (inactive)
11,O=C(COC(=O)/C=C/c1ccc(OC(F)F)cc1)NC1CCCCC1,-18.9% (inactive)
12,CSCCC(NC(=O)c1ccccc1)C(=O)N1CCN(Cc2ccc(Cl)cc2)CC1 (centres undefined),-14.3% (inactive)
13,COc1ccc(NC(=S)N2CCC(NC(=O)c3cccc(F)c3)CC2)cc1,-6.43% (inactive)
14,COc1ccc(C(=O)Oc2ccc(-c3nnco3)cc2)cc1S(=O)(=O)N1CCOCC1,14.7% (inactive)
15,CC(C)c1csc(CN2CCC(CO)(Cc3ccccc3)CC2)n1,0.256% (inactive)
16,CCn1c(COc2ccccc2)nnc1SCC(=O)NCc1ccco1,-10.2% (inactive)
17,CC(C)Cc1nnc(NC(=O)CCNC(=O)c2ccccc2Cl)s1,-3.78% (inactive)
18,CCOC(=O)C1CCN(C(=O)Cn2nc(C)c3c(C)n(-c4ccccc4)nc3c2=O)CC1,2.33% (inactive)
19,O=C(CCc1ccccc1)Nc1ncc([N+](=O)[O-])s1,-6.9% (inactive)
20,COc1cc(CC(=O)N/N=C/c2ccccc2)c([N+](=O)[O-])cc1OC,77% (active)
21,COc1ccc(C(=O)NCCc2ccc(S(N)(=O)=O)cc2)cc1OC,14% (inactive)
22,COc1cccc(CNC(=O)C(=O)NCCC2CCCCN2S(=O)(=O)c2ccc(C)cc2)c1 (centres undefined),-3.22% (inactive)
23,COC(=O)c1c(C)[nH]c(C(=O)/C=C/c2ccc(Cl)cc2)c1C,40.8% (active)

row,Compound,inhibition
1,Fc1ccc(NC(=S)N2CCc3[nH]c4ccccc4c3C2)cc1,-0.813% (inactive)
2,CCN(CC(=O)Nc1ccc(S(=O)(=O)N2CCCC2)cc1)CC(=O)Nc1cccc(OC)c1,-1.82% (inactive)
3,Cc1ccc(NC(=S)N(CCCN2CCC(C)CC2)Cc2ccco2)cc1,34.7% (active)
4,CCCCN(C(=O)c1ccc2ccccc2c1)c1c(N)n(CCCC)c(=O)[nH]c1=O,-22.6% (inactive)
5,CCOC(=O)N1CCN(S(=O)(=O)c2ccc3c(c2)C(C)C(=O)N3)CC1 (centres undefined),-7.55% (inactive)
6,O=C(Nc1ccccc1C(=O)Nc1ccncc1)c1ccc([N+](=O)[O-])cc1,-16% (inactive)
7,CC1CCCCC12NC(=O)N(CC(=O)OCC(=O)NCc1ccc(F)cc1)C2=O (centres undefined),-29.1% (inactive)
8,CC(C)(C)C(=O)CSc1ccc(S(=O)(=O)N2CCCC2)cn1,5.12% (inactive)
9,O=C(CCNC(=O)c1ccc(Cl)cc1)NC1CCCc2ccccc21 (centres undefined),-3.04% (inactive)
10,CCS(=O)(=O)N1CCC(N2CCN(c3ccccc3)CC2)CC1,73.1% (active)
11,Cc1ccc(N2CC(C(=O)Nc3cc(Cl)ccc3-n3cncn3)CC2=O)cc1 (centres undefined),-16.3% (inactive)
12,CCOc1ncccc1C(=O)Nc1ccc(S(=O)(=O)Nc2nc(C)cc(C)n2)cc1,-33.5% (inactive)
13,O=C(O)CSc1ccc(S(=O)(=O)N2CCCC2)cn1,-7.84% (inactive)
14,CCOc1ccc(C(=O)CCC(=O)Nc2ccncc2)cc1,-7.41% (inactive)
15,COc1ccc(N2CC(NS(=O)(=O)c3ccc4ccccc4c3)CC2=O)cc1 (centres undefined),17.1% (inactive)
16,CCOc1ccccc1NC(=O)CCS(=O)(=O)c1cccc2nsnc12,4.79% (inactive)
17,O=C(COC(=O)C1CC2CCCC(C1)C2=O)NC(=O)c1ccccc1 (centres undefined),-17.3% (inactive)
18,CCOC(=O)COc1cc(O)c2c(=O)cc(-c3ccccc3)oc2c1,3.55% (inactive)
19,COC(=O)c1sc(NC(=O)COC(=O)C2CCC2)c(C(=O)OC)c1C,3.68% (inactive)
20,CN1CCN(c2ccc(NC(=O)c3cc(Cl)c4c(c3)OCCO4)cc2)CC1,-8.36% (inactive)
